Calls of active or inactive are those of the source.
Columns and labels:
Albumin (Bos taurus) = Albumin (Bos taurus) (UniProt P02769); experiment: bovine serum albumin binders on microarray, profiling panel, artefact control for SMM control protein annotation, biochemical, small-molecule microarray, Alexa647 label, 635/667 nm fluorescence (AID 1118); conditions: BSA-A647 binding, fluorescence 635 nm, higher = more signal;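 also: score merges 667 nm emission intensity and signal-to-noise per printed compound spot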
[1] = small-molecule microarray binders of probe aXIP, primary screen, biochemical, NeuroSMM set, 635/667 nm fluorescence (AID 1119); conditions: higher = more signal, called active from +8 up or from −8 down;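 also: probe is the protein aXip251-270 applied at 1 µg/mL to compound-printed slides; binding of probe to printed compounds measured as 667 nm fluorescence plus signal to noise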
[2] = small-molecule binders of probe aNOTCH3, primary screen, biochemical, small-molecule microarray, 635/667 nm fluorescence (AID 1120); conditions: higher = more signal;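 also: probe is a biotin-tagged antibody raised against NOTCH3 rather than NOTCH3 protein; score merges spot fluorescence near 667 nm with spot signal to noise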
[3] = small-molecule binders of probe aNOTCH2, primary screen, biochemical, small-molecule microarray, 635/667 nm fluorescence (AID 1121); conditions: higher = more signal;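 also: score merges feature fluorescence read at 667 nm with its signal to noise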
[4] = biological target: Carbonic anhydrase 2 (Homo sapiens) (UniProt P00918); experiment: CAII small-molecule binders, profiling panel, biochemical, small-molecule microarray, Alexa647-labelled CAII (AID 1122); conditions: CAII-A647 binding fluorescence, higher = more signal
[5] = COS7 lysate on small-molecule microarray, probe aHis, 635 nm (AID 1123); conditions: COS7 cell lysate, fluorescence, higher = more signal;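 also: z-score combines 667nm fluorescence intensity with signal-to-noise per printed compound spot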
[6] = compound binding in COS7 lysate, probe aLAP1, primary screen, cell lysate, small-molecule microarray (AID 1124); conditions: probe aLAP1, fluorescence, higher = more signal;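 also: lysate comes from COS7 cells expressing LAP1 and is applied at 0.3 µg/mL; score merges spot fluorescence near 667 nm with signal-to-noise over triplicate slides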
Sam68 (KHDRBS1) = experiment: Sam68 small-molecule binders, primary screen, biochemical, small-molecule microarray, 635 nm fluorescence (AID 1125); conditions: small-molecule microarray binding, higher = more signal;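 also: score merges 667 nm channel intensity with signal to noise over triplicate slides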
[7] = tested on: Chordin-like protein 2 (CHRDL2); experiment: CHRDL2 small-molecule binders, primary screen, biochemical, small-molecule microarray, 635 nm fluorescence (AID 1126); conditions: small-molecule microarray binding, fluorescence 635 nm; higher = more signal;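 also: printed compound slides probed with Chrdl2 protein at 4 µg/mL for 1 h at 4 C; score merges 667 nm emission intensity with signal to noise over three replicate slides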
[8] = biological target: Concanavalin-A (Canavalia ensiformis) (UniProt P02866); experiment: ConA small-molecule binders, primary screen, artefact control for SMM control protein annotation, biochemical, small-molecule microarray, Alexa647 label, 635 nm (AID 1127); conditions: ConA-A647 binding fluorescence, higher = more signal;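 also: z combines 667 nm emission intensity with signal-to-noise across three replicate slides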
[9] = anti-His antibody binders, primary screen, artefact control for SMM control protein annotation, biochemical, small-molecule microarray, 635 nm fluorescence (AID 1128); conditions: anti-His Alexa647 antibody binding, higher = more signal;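 also: score merges feature fluorescence with signal-to-noise for each printed compound spot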
[10] = tested on: Human papillomavirus type 1a E7 protein (residues 1-88); experiment: HPV1a E7 small-molecule binders, primary screen, biochemical, small-molecule microarray, residues 1-88, 635 nm (AID 1129); conditions: small-molecule microarray binding, fluorescence 635 nm; higher = more signal
[11] = biological target: Focal adhesion kinase 1 (Homo sapiens) (UniProt Q05397); experiment: small-molecule microarray binders of FAK, primary screen, biochemical, 635/667 nm fluorescence, BSA, DTT (AID 1130); conditions: PTK2 binding, 635 nm fluorescence, higher = more signal;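 also: composite of spot emission at 667 nm and signal to noise over triplicate slides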
[12] = tested on: Fibrinogen (Alexa647-labelled); experiment: fibrinogen binders on compound microarrays, profiling panel, artefact control for SMM control-protein annotation, biochemical, small-molecule microarray, 635/667 nm fluorescence (AID 1131); conditions: fibrinogen-A647 binding fluorescence, higher = more signal;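 also: z-score merges 667 nm fluorescence with per-spot signal-to-noise over triplicate slides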
[13] = biological target: Follistatin (Homo sapiens) (UniProt P19883); experiment: follistatin binders on small-molecule microarrays, primary screen, biochemical, small-molecule microarray, 635/667 nm fluorescence (AID 1132); conditions: FST binding, 635 nm fluorescence, higher = more signal
[14] = biological target: Fibroblast growth factor 2 (Homo sapiens) (UniProt P09038); experiment: FGF2 binders on small-molecule microarrays, primary screen, biochemical, small-molecule microarray, 635/667 nm fluorescence (AID 1133); conditions: small-molecule microarray binding, FGF2, fluorescence 635/667; higher = more signal
[15] = mitochondrial membrane potential change in A549 cells, profiling panel, cell-based, JC-1 fluorescence, basal, 24 h, 100 nL (AID 1138); conditions: higher = more signal;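 also: A549 lung adenocarcinoma cells under basal conditions with no added stimulus; test concentration not given here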
Lefty1 = Lefty1 binders on small-molecule microarrays, primary screen, biochemical, small-molecule microarray, 635/667 nm fluorescence (AID 1139); conditions: small-molecule microarray binding, fluorescence 635/667; higher = more signal
[16] = tested on: wheat germ agglutinin (Triticum aestivum), Alexa647-labelled; experiment: wheat germ agglutinin binders on compound microarrays, profiling panel, artefact control for SMM control-protein annotation, biochemical, small-molecule microarray, 635/667 nm fluorescence (AID 1140); conditions: WGA-A647 binding, 635 nm fluorescence, higher = more signal;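 also: score merges 667 nm feature emission with signal to noise over triplicate slides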
[17] = biological target: Luciferin 4-monooxygenase (Photinus pyralis) (UniProt P08659); experiment: firefly luciferase enzyme inhibitors, primary screen, biochemical, luminescence, purified enzyme, 2006 set (AID 1141); conditions: SteadyGlo luminescence, 30 min, higher = more signal, called active from +8 up or from −8 down;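 also: cell-free assay with purified firefly luciferase at 100 ng per well in PBS; test concentration not given here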
Chain of Luciferin 4-monooxygenase (Photinus pyralis) (P08659 whole entry, looked up): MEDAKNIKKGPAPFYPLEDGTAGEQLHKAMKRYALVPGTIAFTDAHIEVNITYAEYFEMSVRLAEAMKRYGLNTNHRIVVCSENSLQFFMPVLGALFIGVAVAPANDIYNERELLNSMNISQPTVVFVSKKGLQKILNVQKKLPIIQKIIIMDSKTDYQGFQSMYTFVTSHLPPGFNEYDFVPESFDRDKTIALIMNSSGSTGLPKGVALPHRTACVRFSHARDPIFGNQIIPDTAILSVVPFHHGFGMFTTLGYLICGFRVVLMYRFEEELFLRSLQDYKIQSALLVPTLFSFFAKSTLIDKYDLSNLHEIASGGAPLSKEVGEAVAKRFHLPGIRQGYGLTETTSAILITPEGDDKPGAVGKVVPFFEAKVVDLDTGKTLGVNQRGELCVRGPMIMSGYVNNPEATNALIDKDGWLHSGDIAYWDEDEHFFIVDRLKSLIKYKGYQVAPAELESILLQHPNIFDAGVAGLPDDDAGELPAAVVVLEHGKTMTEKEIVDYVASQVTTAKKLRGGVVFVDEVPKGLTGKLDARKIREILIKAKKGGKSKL

Chain of Concanavalin-A (Canavalia ensiformis) (P02866 whole entry, looked up): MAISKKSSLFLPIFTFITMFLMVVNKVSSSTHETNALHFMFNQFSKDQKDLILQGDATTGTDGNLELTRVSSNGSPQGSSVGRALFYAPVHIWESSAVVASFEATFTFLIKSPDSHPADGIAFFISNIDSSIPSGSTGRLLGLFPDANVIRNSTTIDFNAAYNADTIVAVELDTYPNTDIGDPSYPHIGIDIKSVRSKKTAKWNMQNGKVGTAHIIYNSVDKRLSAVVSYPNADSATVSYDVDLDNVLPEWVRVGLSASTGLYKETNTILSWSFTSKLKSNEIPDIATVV
Chain of Focal adhesion kinase 1 (Homo sapiens) (Q05397 whole entry, looked up): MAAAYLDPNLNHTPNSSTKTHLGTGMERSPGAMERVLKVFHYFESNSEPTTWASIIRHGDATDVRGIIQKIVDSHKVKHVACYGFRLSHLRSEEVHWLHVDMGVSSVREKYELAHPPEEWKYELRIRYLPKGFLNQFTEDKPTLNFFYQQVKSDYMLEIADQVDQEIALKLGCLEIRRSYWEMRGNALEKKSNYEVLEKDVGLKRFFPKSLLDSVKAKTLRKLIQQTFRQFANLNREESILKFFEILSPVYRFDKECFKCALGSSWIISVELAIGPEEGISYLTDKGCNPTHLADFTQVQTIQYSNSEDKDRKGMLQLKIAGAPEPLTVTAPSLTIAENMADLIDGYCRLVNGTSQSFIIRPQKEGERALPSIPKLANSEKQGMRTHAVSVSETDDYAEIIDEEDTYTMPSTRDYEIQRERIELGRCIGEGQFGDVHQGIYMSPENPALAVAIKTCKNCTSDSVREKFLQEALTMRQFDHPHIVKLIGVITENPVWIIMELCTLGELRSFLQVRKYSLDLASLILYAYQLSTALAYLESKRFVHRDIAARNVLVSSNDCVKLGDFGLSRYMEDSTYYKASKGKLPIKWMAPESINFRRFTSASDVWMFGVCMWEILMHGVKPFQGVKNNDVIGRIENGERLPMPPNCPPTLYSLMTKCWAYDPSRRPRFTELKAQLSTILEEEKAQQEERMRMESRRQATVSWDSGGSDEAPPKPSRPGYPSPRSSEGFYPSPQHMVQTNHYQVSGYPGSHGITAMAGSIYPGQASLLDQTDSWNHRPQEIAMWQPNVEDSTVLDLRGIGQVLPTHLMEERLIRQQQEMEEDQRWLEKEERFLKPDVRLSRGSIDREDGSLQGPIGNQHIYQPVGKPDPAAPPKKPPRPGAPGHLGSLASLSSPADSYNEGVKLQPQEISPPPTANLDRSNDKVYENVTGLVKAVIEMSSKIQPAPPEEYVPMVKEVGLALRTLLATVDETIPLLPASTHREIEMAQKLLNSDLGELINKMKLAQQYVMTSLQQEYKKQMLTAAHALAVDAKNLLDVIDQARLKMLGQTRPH
Chain of Follistatin (Homo sapiens) (P19883 whole entry, looked up): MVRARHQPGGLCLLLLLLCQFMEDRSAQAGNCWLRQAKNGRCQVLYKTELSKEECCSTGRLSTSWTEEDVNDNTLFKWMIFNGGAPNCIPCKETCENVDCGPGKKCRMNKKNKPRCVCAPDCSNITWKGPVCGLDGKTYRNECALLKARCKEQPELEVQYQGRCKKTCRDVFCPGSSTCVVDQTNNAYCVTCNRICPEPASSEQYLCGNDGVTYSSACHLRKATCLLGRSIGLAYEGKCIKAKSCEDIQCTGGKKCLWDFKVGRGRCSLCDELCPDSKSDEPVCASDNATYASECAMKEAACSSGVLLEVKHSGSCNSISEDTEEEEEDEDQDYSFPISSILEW
Chain of Fibroblast growth factor 2 (Homo sapiens) (P09038 whole entry, looked up): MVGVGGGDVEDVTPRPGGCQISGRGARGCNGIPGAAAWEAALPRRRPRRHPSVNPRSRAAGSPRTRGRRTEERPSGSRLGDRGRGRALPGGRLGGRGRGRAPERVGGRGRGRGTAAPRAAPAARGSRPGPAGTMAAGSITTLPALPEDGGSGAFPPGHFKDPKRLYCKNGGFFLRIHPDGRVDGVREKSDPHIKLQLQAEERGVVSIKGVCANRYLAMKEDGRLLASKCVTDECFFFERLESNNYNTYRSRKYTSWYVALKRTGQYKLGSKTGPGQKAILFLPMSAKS
Chain of Albumin (Bos taurus) (P02769 whole entry, looked up): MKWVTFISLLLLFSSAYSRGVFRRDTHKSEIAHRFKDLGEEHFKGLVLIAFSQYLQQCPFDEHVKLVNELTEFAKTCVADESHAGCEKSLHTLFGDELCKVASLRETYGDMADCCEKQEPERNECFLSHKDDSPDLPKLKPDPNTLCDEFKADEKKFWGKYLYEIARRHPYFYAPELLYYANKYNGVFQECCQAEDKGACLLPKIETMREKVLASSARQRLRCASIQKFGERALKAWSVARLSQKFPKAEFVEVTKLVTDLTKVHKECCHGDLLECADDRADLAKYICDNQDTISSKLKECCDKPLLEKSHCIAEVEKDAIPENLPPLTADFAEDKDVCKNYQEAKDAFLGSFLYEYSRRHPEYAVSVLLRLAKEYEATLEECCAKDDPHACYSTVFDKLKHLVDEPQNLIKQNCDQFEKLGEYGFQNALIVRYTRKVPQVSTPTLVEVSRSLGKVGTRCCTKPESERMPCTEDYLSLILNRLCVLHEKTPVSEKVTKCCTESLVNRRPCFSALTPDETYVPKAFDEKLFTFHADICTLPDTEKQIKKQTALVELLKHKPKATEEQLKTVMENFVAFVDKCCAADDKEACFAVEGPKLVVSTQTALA

Row | Structure (SMILES) | composite z-score (Albumin (Bos taurus)) | composite Z-score [1] | composite z-score [2] | composite z-score [3] | composite z-score [4] | composite z-score [5] | composite z-score [6] | composite z-score (Sam68 (KHDRBS1)) | composite z-score [7] | composite z-score [8] | composite z-score [9] | composite z-score [10] | composite z-score [11] | composite z-score [12] | composite z-score [13] | composite z-score [14] | z-score [15] | composite z-score (Lefty1) | composite z-score [16] | z-score [17]
1 | CO[C@H]1COC(=O)[C@@H](C)COC(=O)[C@@H](OCc2ccccc2)C=C[C@@H]1C | -0.858 | -0.535 (inactive) | -0.103 | -0.115 | -0.369 | -0.194 | -0.259 | -0.234 | 0.159 | -0.459 | -0.328 | -0.869 | 0.106 | -0.648 | -0.17 | 0.193 | 0.651 | 0.0823 | -1.08 | -0.415 (inactive)
2 | COc1ccc(COC(=O)NN=C2C[C@@H](O)[C@@H](O)[C@@H]3[C@@H]4C(=O)N(c5cccc(Oc6ccccc6)c5)C(=O)[C@@H]4CC[C@@H]23)cc1 | 0.267 | 0.807 (inactive) | 0.123 | -0.149 | 0.0806 | 0.303 | -0.116 | -0.456 | -0.424 | -0.337 | 0.177 | -0.181 | -0.0032 | 0.238 | -0.823 | -0.415 | -0.201 | -0.282 | 0.485 | 0.891 (inactive)
3 | COc1cccc([C@H]2Oc3ccc(OC)cc3C(=NO[C@@H]3O[C@H](COC(C)=O)[C@@H](OC(C)=O)[C@H](OC(C)=O)[C@H]3OC(C)=O)[C@@H]2O)c1 | 0.0351 | 1.25 (inactive) | -0.0598 | -0.141 | -0.403 | 0.1 | 0.474 | 0.153 | -0.0174 | -0.143 | 0.238 | 0.23 | 0.478 | -0.339 | -0.0006 | 0.192 | -0.172 | 0.228 | -0.639 | 0.713 (inactive)
4 | O=C1[C@H]2[C@H]3[C@H](O)[C@H](O)CC(=NO[C@@H]4O[C@H](CO)[C@@H](O)[C@H](O)[C@H]4O)[C@H]3CC[C@H]2C(=O)N1c1cccc(Oc2ccccc2)c1 | -0.0534 | 0.189 (inactive) | -0.118 | -0.133 | -0.0707 | 0.305 | 0.105 | 0.88 | 0.48 | 0.264 | 1.25 | 0.394 | 0.199 | 0.574 | 0.423 | 0.445 | -0.873 | 0.802 | 0.13 | 1.14 (inactive)
5 | C=CC1=C[C@H](O)[C@@H]2O[C@@H]2C12OCCCO2 | -0.728 | -0.174 (inactive) | -0.131 | -0.0878 | 0.0206 | -0.281 | -0.115 | 0.372 | 0.202 | 0.337 | 0.837 | 0.661 | 0.172 | 0.429 | -0.285 | 0.151 | -0.722 | 0.0863 | -0.159 | 0.571 (inactive)
6 | CCCNC(=O)OC[C@H]1O[C@H](CCON=C(C)CCN2CCc3nc(CC)c(CC)cc3C2)C=C[C@@H]1Oc1ccc(OC)cc1 | 0.322 | 0.0421 (inactive) | 0.105 | -0.14 | -0.164 | 0.176 | 0.0186 | 0.285 | -0.0024 | 0.0004 | 0.869 | -0.476 | 0.512 | 0.564 | 0.248 | -0.167 | 0.77 | 0.374 | 0.316 | -0.512 (inactive)
7 | COC(=O)CC=C[C@@H](C)[C@@H](C=NO[C@H](C)c1cn([C@@H]2COC[C@H]2O)nn1)NS(=O)(=O)c1ccc(C)cc1 | -0.129 | 0.355 (inactive) | 0.0316 | -0.0108 | -0.156 | 0.0779 | 0.219 | 0.277 | 0.877 | -0.653 | 1.41 | -0.0194 | -0.217 | 0.533 | 1.08 | 0.845 | 0.109 | 1.26 | 0.521 | 0.316 (inactive)
8 | O=C1CCCC=C1C(CCc1ccccc1)OC(=O)c1ccc(Br)cc1 (stereo not given) | -0.457 | -0.727 (inactive) | -0.104 | -0.146 | -0.475 | 0.214 | -0.815 | -1.4 | 0.388 | -0.612 | 0.0508 | -0.757 | -0.0417 | -0.612 | 0.0148 | 0.0039 | -0.65 | 0.167 | -0.254 | 0.063 (inactive)
9 | COC(=O)[C@@H]1CC[C@H](C)[C@@H](c2ccc(C)cc2)N1C(=O)c1ccc(C=NOCC[C@@H]2C=C[C@H](OC(C)=O)[C@@H](COC(C)=O)O2)cc1 | -0.129 | -0.2 (inactive) | 0.088 | -0.1 | -0.0127 | 0.148 | -0.552 | 0.926 | 0.772 | 0.658 | 2.68 | 0.895 | -0.125 | 0.316 | 0.47 | 0.614 | -0.512 | 0.605 | 0.175 | 0.963 (inactive)
10 | CCN1C(=O)[C@H]2[C@H]3[C@H](O)[C@H](O)CC(=NNC(=O)OCc4ccc(OC)cc4)[C@@H]3CC[C@H]2C1=O | -0.254 | 0.0958 (inactive) | 0.0945 | -0.0894 | -0.403 | -0.42 | 0.106 | -0.362 | 0.0319 | -0.205 | 0.0221 | -0.562 | 0.0875 | -0.193 | -0.735 | 0.193 | -0.0338 | -0.524 | 0.0083 | -0.207 (inactive)
11 | CCN1C(=O)[C@@H]2[C@H]3C(=CC[C@@H]2C1=O)C1(OCCCO1)[C@H]1O[C@H]1[C@H]3O | 0.488 | 0.369 (inactive) | 0.162 | -0.0948 | 0.429 | 2.12 | 0.251 | 1.29 | 0.333 | 1 | 0.841 | 1.04 | 0.162 | 0.982 | 1.12 | 0.944 | -2.41 | 0.946 | 0.692 | -26.1 (active)

— PubChem BioAssay
